From PubChem BioAssay (NCI)
About 83,000 compounds went through this panel and 20% of them were active in at least one assay; those are over-represented in the sample as a whole.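 Assay: single dose, 48 h. Readout: percent growth (0 = no net growth; negative = cell death). Active: <10.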 Values without a mark were called inactive. Calls of active or inactive are those of the source.

Columns and labels:
Assay in all cases: NCI-60 one-dose screen, 48 h (100 = growth as untreated, 0 = no growth, -100 = all killed)
Details in all cases: 10 µM unless noted
NCI-H23 lung = test system: NCI-H23 lung
NCI-H226 lung = test system: NCI-H226 lung
NCI-H322M lung = test system: NCI-H322M lung
HOP-62 NSCLC = test system: HOP-62 NSCLC
NCI-H460 lung = test system: NCI-H460 lung
HOP-92 NSCLC = test system: HOP-92 NSCLC
NCI-H522 lung = test system: NCI-H522 lung
A549/ATCC NSCLC = test system: A549/ATCC NSCLC
786-0 renal = test system: 786-0 renal
COLO 205 colon = test system: COLO 205 colon
DU-145 prostate = test system: DU-145 prostate
K-562 leukemia = test system: K-562 leukemia
MALME-3M melanoma = test system: MALME-3M melanoma
MDA-MB-231 breast = test system: MDA-MB-231 breast
RXF 393 renal = test system: RXF 393 renal
SF-268 CNS = test system: SF-268 CNS
SF-295 CNS = test system: SF-295 CNS
SF-539 CNS = test system: SF-539 CNS
UACC-257 melanoma = test system: UACC-257 melanoma
M14 melanoma = test system: M14 melanoma

Row | Compound | growth (NCI-H23 lung) | growth (NCI-H226 lung) | growth (NCI-H322M lung) | growth (HOP-62 NSCLC) | growth (NCI-H460 lung) | growth (HOP-92 NSCLC) | growth (NCI-H522 lung) | growth (A549/ATCC NSCLC) | growth (786-0 renal) | growth (COLO 205 colon) | growth (DU-145 prostate) | growth (K-562 leukemia) | growth (MALME-3M melanoma) | growth (MDA-MB-231 breast) | growth (RXF 393 renal) | growth (SF-268 CNS) | growth (SF-295 CNS) | growth (SF-539 CNS) | growth (UACC-257 melanoma) | growth (M14 melanoma)
1 | CC[C@]12C=CCN3CC[C@@]4(c5ccc(OC)cc5N(C)[C@H]4[C@@](O)(C(=O)OC)[C@@H]1OC(=O)CCC(=O)N[C@@H](Cc1c[nH]c4ccccc14)C(=O)OC)[C@@H]32 | 101% | 104% | 98.5% | 90.1% | 96.6% | 66.8% | 78.6% | 86.8% | 91.5% | 98.8% | 99.4% | 85.7% | 57.2% | 67.6% | 15.5% | 85.5% | 99.3% | 102% | 67% | 97.3%
2 | CC(=O)O[C@H]1CC[C@]2(C)[C@H]3CC[C@@H]4[C@H]5[C@H](C(C)C)CC[C@]5(C(=O)OCC(CO)(CO)N=C(N)N)CC[C@@]4(C)[C@]3(C)CC[C@H]2C1(C)C | 77.7% | 91.4% | 70.2% | 86.1% | -32.4% (active) | 32% | -69.6% (active) | 54.6% | 74.3% | -89.9% (active) | 37.4% | -26.7% (active) | 17% | 42.1% | 40.6% | 77.6% | 100% | 86.4% | 90.2% | 73.4%
3 | Cc1ccc(-c2nc(/C=N/Nc3cc(C)nc4ccc(Cl)cc34)c(C)o2)cc1 | 44.5% | 81.3% | -82.5% (active) | 74.9% | -77.2% (active) | 29.9% | -69.5% (active) | -47.4% (active) | -93.2% (active) | -86% (active) | 3.19% (active) | -10.9% (active) | -74.6% (active) | -83.9% (active) | -84.9% (active) | -52.7% (active) | 17.1% | -77.7% (active) | 107% | -14.2% (active)
4 | CSc1nc(NCCO)c(C#N)c(-c2cccc(N)c2)n1 | 90.5% | 92.8% | 97.6% | 83.7% | 99.6% | 95.7% | 87.4% | 100% | 103% | 108% | 106% | 94.4% | 101% | 86.4% | 113% | 96.2% | 96.9% | 91.7% | 100% | 100%
5 | O=[N+]([O-])c1cccc(-c2nc3sccn3c2-c2ccnc(NCCCNS(=O)(=O)c3ccc(Br)cc3)n2)c1 | 41.4% | 41% | 76.1% | 74.7% | 66.7% | 78% | 37.4% | 53.8% | 75.5% | 41.3% | 58.9% | 31.7% | 59.9% | 67.3% | 81.3% | 56.6% | 48.2% | 90.3% | 61.1% | 45.8%
6 | CCCCCCCCCC(=O)Oc1ccc(/C(=C(/C)Cc2cccc(OC)c2)c2ccc(OCCN(C)C)cc2)cc1 | 99.3% | 114% | 107% | 111% | 112% | 113% | 97% | 108% | 103% | 118% | 108% | 100% | 115% | 105% | 115% | 100% | 107% | 103% | 110% | 105%
7 | Cc1ccc2c(c1)C(=O)c1c-2c(OCCCN(C)C)nc2ccccc12 | 7.88% (active) | 32.8% | 19.6% | 19.9% | -8.22% (active) | -10.7% (active) | -11% (active) | -43.9% (active) | 44.7% | -30.6% (active) | 34.3% | -59.4% (active) | -71.7% (active) | -22.7% (active) | 30.1% | 30.8% | 60% | 14.4% | 69.5% | -82.2% (active)
8 | COc1ccc(OCC(=O)Nc2ccc(-c3nc4ccccc4s3)cc2C)cc1 | 69.3% | 51% | 94.7% | 89.5% | 95.5% | 68.4% | 61.6% | 86.2% | 88.8% | 120% | 110% | 59.5% | 100% | 85.7% | 115% | 94.3% | 99.8% | 89.6% | 109% | 89.9%
9 | CC1=C(C)C(=O)OC([C@](C)(O)[C@]2(O)CC[C@@]3(O)[C@@H]4C[C@H]5O[C@]56CC=CC(=O)[C@]6(C)[C@H]4CC[C@]23COC(=O)c2ccc(C)o2)C1 (stereo not given in full) | -45% (active) | -20.9% (active) | -63% (active) | -73.8% (active) | -57.1% (active) | -58.7% (active) | -68.7% (active) | 4.97% (active) | -64.1% (active) | -72.1% (active) | -92.1% (active) | 1.46% (active) | -85% (active) | -54.8% (active) | -88.8% (active) | -55.8% (active) | -24.5% (active) | -91.2% (active) | -58.7% (active) | -0.794% (active)
10 | Cc1ccc2c(c1)O/C(=C\c1cccc(OCC(=O)c3ccccc3)c1)C2=O | 97.4% | 93.6% | 116% | 90.3% | 107% | 75.2% | 70.3% | 81.6% | 91.1% | 101% | 103% | 93.4% | 94.7% | 79% | 80% | 103% | 89.4% | 105% | 93.6% | 98.9%
11 | CCN(CC)CCCC(C)NCCCNc1cccc2cccnc12 (stereo not given) | 92.8% | 93.5% | 79.1% | 82.6% | 101% | 92.5% | 103% | 106% | 109% | 91.7% | 106% | 97.5% | 88.1% | 81.4% | 104% | 86.6% | 98% | 100% | 104% | 104%
12 | O=c1c2c3c(sc2n2c(CCl)nnc2n1Cc1ccccc1)CCCC3 | -42.1% (active) | -60.9% (active) | -97% (active) | 54.7% | -11.5% (active) | -81.7% (active) | -57.1% (active) | 28.5% | -18% (active) | -39.1% (active) | -11.9% (active) | -65.2% (active) | -71.4% (active) | -60.2% (active) | -39.1% (active) | -59.2% (active) | 126% | -85.5% (active) | -53.6% (active) | -49.9% (active)
13 | COc1ccccc1/C=C(/C(=O)c1ccccc1)c1ccccc1 | 95.4% | 107% | 115% | 114% | 93.6% | 75.7% | 106% | 97.4% | 103% | 122% | 110% | 86.6% | 135% | 98.6% | 105% | 97.8% | 104% | 106% | 93.4% | 101%
14 | CCCCCCCCCCCCCCCC(=O)OCC1OC(n2cnc3c(=S)nc(N)[nH]c32)C(OC(=O)CCCCCCCCCCCCCCC)C1OC(=O)CCCCCCCCCCCCCCC (stereo not given) | 66.2% | 76.7% | 72.2% | 47.8% | 63.4% | 56% | 66.1% | 74.3% | 61% | 90% | 39.8% | 15.9% | 82.6% | 47.4% | 164% | 67.2% | 21.1% | 79.9% | 88.7% | 34.1%
15 | COc1ccc(-c2nn(-c3ccccc3)cc2/C=C/C(=O)OCc2cn(-c3ccc(F)c(Cl)c3)nn2)cc1 | 72.6% | 80.5% | 92.1% | 78.5% | 96.7% | 101% | 65.2% | 92.1% | 101% | 104% | 97.2% | 69.7% | 59% | 56.9% | 68.4% | 77.4% | 97.3% | 98.7% | 92.9% | 97.6%
